# Source: PubChem BioAssay
# Compounds with a hit are over-represented: about 2.8% of the library has one in this group of screens.
# GLP-1R inv ag – GLP-1 receptor (human) inverse agonism. HEK293 GLP-1R CRE-luciferase, luminescence, 24 h; GLP-1R form is constitutively active. Potency, µM (doses to about 38.3 µM), actives largely listed as inhibitors. 1.6% of 410,000 active. AID 624417; also: nearly all actives have a fitted effect of over 55% in size
# Target sequence (P43220 whole entry, looked up): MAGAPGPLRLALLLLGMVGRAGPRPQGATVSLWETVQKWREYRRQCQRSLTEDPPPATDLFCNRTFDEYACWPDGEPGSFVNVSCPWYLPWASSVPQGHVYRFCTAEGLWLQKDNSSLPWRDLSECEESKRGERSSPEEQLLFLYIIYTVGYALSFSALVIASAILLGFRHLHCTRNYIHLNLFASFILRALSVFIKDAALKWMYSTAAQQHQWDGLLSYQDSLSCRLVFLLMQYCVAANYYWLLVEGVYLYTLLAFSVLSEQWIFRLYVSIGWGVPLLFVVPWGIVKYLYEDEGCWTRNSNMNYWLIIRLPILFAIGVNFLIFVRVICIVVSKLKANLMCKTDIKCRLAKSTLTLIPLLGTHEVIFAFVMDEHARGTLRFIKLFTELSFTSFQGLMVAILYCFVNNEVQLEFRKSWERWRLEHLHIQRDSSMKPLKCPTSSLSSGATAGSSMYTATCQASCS
#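 Inverse agonism was detected as reduced cAMP-driven luciferase luminescence after 24 h compound treatment. The cells were HEK293 clones expressing constitutively active human GLP-1R with the reporter. Reporter-only and GPR119 cell lines served as counterscreen controls.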
# KCNH2 WT inh – KCNH2 (human, wildtype) channel inhibition; AID 720551; activity change, % at 1.84 µM; 0.37% of 340,000 active; U2OS, BacMam KCNH2, thallium flux FluxOr; stronger effect = lower value; Q12809;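 active = maximum activity change below -70%; inconclusive = maximum activity change between -70% and -50%; inactive = maximum activity change above -50%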
#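 U2OS cells were transduced with wild-type KCNH2 virus (2.03 x 10^8 / mL) for 4 h at room temperature, then cultured overnight at 37 C. Thallium flux was read with FluxOr dye. Rate constants were normalized to DMSO controls.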
# KCNH2 3.1 inh – inhibitors of human KCNH2 3.1 potassium channel isoform; 0.95% of 340,000 active; activity change, % (tested at about 1.8 µM); AID 720553; U2OS KCNH2 3.1, thallium flux FluxOr; stronger effect = lower value;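 active = maximum activity change below -70%; inconclusive = maximum activity change from -70% to -50%; inactive = maximum activity change above -50%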;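 also: thallium influx rate constant from kinetic fluorescence after stimulation buffer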
#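 Normalized rate constant (relative to positive and negative DMSO controls) derived from a 2 min kinetic fluorescence read after stimulation; U2OS cells expressing the 3.1 isoform via virus at 1.77 x 10^8 /mL.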
# GLP1R ag – activates the human GLP-1 receptor. Potency, µM (doses to about 45.6 µM), hits mostly activators. 0.007% of 380,000 active. AID 624172. HEK293 GLP-1R CRE-luciferase, luminescence, 4-6 h; cells express a hypersensitive GLP-1R form
# GLS inhibitor – glutaminase GLS (human) inhibition | 0.21% of 410,000 active | GLS enzymatic activity, qHTS titration | Potency, µM (titrated, usually from 45.5 µM), most hits filed as inhibitors
#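 Human kidney-isoform GLS in 45 mM KH2PO4 pH 8.2, 0.02% Tween-20, with compound, started with 1mM L-Glutamine (added stock). Glutamate oxidase/HRP/Amplex red coupled fluorescence read at start and after 30 min at RT.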
# GLP1R cytotox – cytotoxicity counter-screen for GLP-1 receptor inverse agonists | HEK293 cAMP-luciferase reporter cells, luminescence, 24 h | Potency, µM (doses to about 38.3 µM), hits mostly inhibitors | 0.13% of 410,000 active | AID 624418;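 also: loss of luciferase light is scored as toxicity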
#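 Compound-treated cells are incubated 24 hr at 37 deg C under 5% CO2 after a 12 hour attachment period, then luciferase detection reagent is added and luminescence is measured following 12 min at room temperature; lowered signal indicates toxicity.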
# Numbers stand for hits; 0 = inactive; ? = inconclusive; - = no result shown; [ ] = remark or other dose. Unless noted, calls follow the shape of the dose curve; as a rule, active = well fitted curve in the direction sought with a large enough effect; inconclusive = small, poorly fitted or top-dose-only effect, or another doubt; inactive = no such curve, though single readings can be large; an effect the other way counts as inactive or inconclusive.
SMILES,GLP-1R inv ag,KCNH2 WT inh,KCNH2 3.1 inh,GLP1R ag,GLS inhibitor,GLP1R cytotox
CN(Cc1ccc(C(C)(C)C)cc1)c1cccc2ccccc12,-,-,-,0,0,-
O=c1cc(CN2CCN(Cc3ccccc3)CC2)c2ccc(O)cc2o1,0,?,-85,0,0,0
CCCCc1ccc(NC(=S)Nc2cccnc2)cc1,0,0,0,0,0,0
O=C(c1ccc(Br)cc1)N(Cc1ccco1)c1ccccn1,0,-,-,-,0,0
COc1ccc(/C=N/NC(=O)c2ccccc2)cc1CN1CCN(c2ccc(F)cc2)CC1,0,-108,-107,0,0,0
Cc1cccnc1NCc1ccc(O)c2ncccc12,2.8µM,0,0,0,0,?
Cc1cccc(-c2cc3c(nn2)-c2ccccc2C3=O)c1,0,0,0,0,0,0
Cc1ccc(C)c(N2CCN(C(=O)C3CCCN(S(=O)(=O)c4c(C)noc4C)C3)CC2)c1 (configuration not stated),0,0,0,0,0,0
OC(CN1C2=NCCCN2c2ccccc21)c1ccc(Cl)cc1 (configuration not stated),?,0,-74,0,0,0
Cc1ccc(N(CC(O)Cn2c3ccccc3c3ccccc32)S(C)(=O)=O)cc1 (configuration not stated),?,0,0,0,0,0
COC(=O)c1[nH]c2ccc(C)cc2c1NC(=O)CN1CCN(C(=O)c2ccccc2)CC1,0,0,0,0,0,?
Cc1cc(C(=O)COC(=O)c2ccc[nH]c2=O)c(C)n1-c1ccccc1F,0,0,0,0,0,0
O=C(O)c1cccc2c1-c1ccc(Cl)cc1C2=O,0,0,0,0,0,0
Cc1cccc(C(=O)Nc2ccc(NC(=O)c3cccc(C)c3)cc2)c1,0,0,0,0,0,0
CCOc1ccc(OCC)c(S(=O)(=O)N2CCN(c3cccc(C)c3C)CC2)c1,0,-,-,0,0,0
CCCCN(C(=O)c1ccc(-c2ccc(Cl)cc2)o1)c1c(N)n(CCC)c(=O)[nH]c1=O,0,0,0,0,0,0
COc1cc(NC(=O)C2CCCN(S(=O)(=O)c3ccc4c(c3)oc(=O)n4C)C2)c(C(=O)O)cc1OC (configuration not stated),0,-,-,0,0,0
CCCCOC(=O)C1CN(c2ccccc2)N=C1C(=O)OCC (configuration not stated),10µM,0,0,0,0,0
CCN(CC)CCCCN1c2ccccc2Sc2ccccc21,5µM,0,-73,0,0,?
CCCCC(=O)NC(c1ccccc1)c1ccc2cccnc2c1O (configuration not stated),?,0,0,0,0,?
Cn1nc(-c2ccccc2)c(C(=O)Nc2ccc(Cl)cc2)c1Cl,0,0,0,0,0,0
CCc1ccc2[nH]c(=O)c(CN(CCN(CC)CC)C(=O)NC3CCCCC3)cc2c1,10µM,0,0,0,0,?
Cc1cccc(Cn2nnc3c(=O)[nH]c(C4CCCN(C(=O)c5ccccc5Cl)C4)nc32)c1 (configuration not stated),0,-,-,-,0,0
Cc1ccc2nc(-c3ccc(N)cc3)sc2c1,4.47µM,0,0,0,0,0
Cc1ccc(C(=O)c2oc3ccccc3c2NC(=O)c2cc(-c3ccccc3)on2)cc1F,0,-,-,-,0,0
SMILES,GLP-1R inv ag,KCNH2 WT inh,KCNH2 3.1 inh,GLP1R ag,GLS inhibitor,GLP1R cytotox
Nc1nonc1-c1nc2ccccc2n1CC(=O)N/N=C\c1ccc(-c2ccc(Cl)cc2)o1,10µM,0,0,0,0,0
CCOC(=O)c1oc2ccc(Br)cc2c1NC(=O)CN1CCN(C)CC1,8.9µM,0,0,10µM,?,0
CCc1ccccc1N(CC(=O)NC1CCCCC1)C(=O)CNC(=O)c1ccco1,0,0,0,0,0,0
CNC(=S)N/N=C(\C)c1ccc2c(c1)OCO2,10µM,0,0,0,0,?
CN(C)S(=O)(=O)c1ccc(N2CCCC2)c(C(=O)N2CCN(c3ccc([N+](=O)[O-])cc3)CC2)c1,0,-82.8,-115.9,0,0,0
CCC(C)Oc1cc(-c2ccnc(Nc3cccc(Cl)c3)n2)ccn1 (configuration not stated),11µM,0,0,0,0,0
O=C(CN1CCCCCC1)N/N=C/c1ccc(Cl)c(Cl)c1,0,0,-75,0,0,0
CCOCCn1c(COc2ccc(C)cc2)nc2ccccc21,7.1µM,0,0,0,0,0
C/C(=N\NC(N)=S)c1ccc(Cl)s1,3.16µM,0,0,0,0,?
Cc1ccc2c(c1)Oc1ccc([N+](=O)[O-])cc1C(=O)N2,0,?,0,0,0,0
Cc1ccc2c(c1)C(=O)N1[C@H]3c4cc(Cl)ccc4OC[C@@H]3[C@H](c3ccccc3)[C@]1(C)C(=O)N2,?,0,-83,0,0,0
C/C(=C(/CCOC(=O)c1ccccc1)SS/C(CCOC(=O)c1ccccc1)=C(\C)N(C=O)Cc1cnc(C)nc1N)N(C=O)Cc1cnc(C)nc1N,-,-,-,0,0,-
CCC1CCCCN1S(=O)(=O)c1cc(C(=O)Nc2ccc(C)c(F)c2)ccc1F (configuration not stated),10µM,-,-,-,0,0
CCCCOc1ccc(C(=O)Nc2onc3c2CCCC3)cc1,0,-,-,-,0,0
Cc1ccc(CN2CCN(CC(=O)N=Nc3c(O)[nH]c4ccccc34)CC2)cc1,?,?,-72,0,0,0
Cc1ccccc1NC(=O)N1CCN(C/C=C/c2ccccc2)CC1,?,0,-85.6,0,0,0
O=C(N/N=C\c1ccncc1)c1ccccc1O,0,0,0,0,0,0
CCO[C@@H]1OC(C(=O)N2CCCCCCC2)=C[C@H](c2ccc(C(F)(F)F)cc2)[C@H]1CCCO,10µM,0,0,0,0,0
COc1ccc(NS(=O)(=O)c2cc(N)ccc2N2CCOCC2)cc1,0,0,0,0,0,0
Clc1ccc(CN2C3=NCCCN3c3ccccc32)cc1Cl,11µM,-85,-104,0,0,0
Cc1nc2c(sc(=S)n2Cc2ccco2)c(=O)n1CC(=O)Nc1ccccc1F,?,0,0,0,0,0
Cc1cc(N2CCN(c3nc(-c4ccccc4)cs3)CC2)c2ccccc2n1,0[0.307 µM],0,-79,0,0,0[0.307 µM]
O=C(CCSCc1cccc(Cl)c1)NCCC1=CCCCC1,10µM,0,0,0,0,0
Cc1ccc(NS(=O)(=O)c2cc([N+](=O)[O-])ccc2NNC(=S)Nc2cc(C)ccc2C)c(C)c1,?,0,0,0,0,11.2µM
